# Reference: PubChem BioAssay
# Unmarked numbers belong to inactive results. The rule behind the calls is not given here.
# Molecular target: Pantothenate synthetase (Mycobacterium tuberculosis (strain ATCC 25618 / H37Rv)) (UniProt P9WIL5)
# Assay: Recombinant Mtb pantothenate synthetase (PanC) inhibitors, coupled enzyme, confirmatory (AID 375);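 note: 0% = full reaction with vehicle and 100% = no enzyme background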
# Settings: coupled enzyme assay; at 10 µM, hits give high values
# Sequence of Pantothenate synthetase (Mycobacterium tuberculosis (strain ATCC 25618 / H37Rv)) (P9WIL5 whole entry, looked up): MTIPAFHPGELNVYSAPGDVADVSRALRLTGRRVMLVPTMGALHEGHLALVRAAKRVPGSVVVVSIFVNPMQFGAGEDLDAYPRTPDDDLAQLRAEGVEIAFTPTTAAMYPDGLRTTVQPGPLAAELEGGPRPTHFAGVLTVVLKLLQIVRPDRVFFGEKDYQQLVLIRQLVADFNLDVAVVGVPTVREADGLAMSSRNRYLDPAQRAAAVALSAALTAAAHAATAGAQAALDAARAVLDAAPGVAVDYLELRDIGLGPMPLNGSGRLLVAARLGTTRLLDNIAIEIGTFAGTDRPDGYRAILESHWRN
row,SMILES,inhibition
1,Cc1cc(OCC(O)CN2CCN(CCO)CC2)ccc1C(C)C (stereo not given),8%
2,COc1ccc(S(=O)(=O)N2CCN(CC(=O)Nc3ccc(F)c(F)c3)CC2)cc1,7%
3,CCOC(=O)N1CCN(C(=O)CSc2cc(C)nc3c(-c4ccccc4OC)c(C)nn23)CC1,0%
4,CC1CCN(CCC(=O)Nc2ccc(Br)cc2)CC1,0%
5,Cc1c(C)[n+](=O)c2c(n1[O-])CCCCC2,1%
6,O=C(NCCCN1CCCC1=O)c1ccc2c(c1)NC(=O)C(N1CCOCC1)S2 (stereo not given),2%
7,CCOc1cc(C2NC(=O)NC(O)(C(F)(F)F)C2C(=O)c2ccccc2)ccc1OC (stereo not given),3%
8,CC(C)CCNc1cc(=O)n(C)c(=O)n1C,0%
9,COc1ccc(-n2c(Cc3cccn3C)nnc2SCC(=O)Nc2ccccc2)cc1,0%
10,S=c1[nH]nc(-c2ccccc2)n1C1C=CCCC1 (stereo not given),0%
11,CCOC(=O)c1cc2sc(C)cc2n1C(C)C(=O)OCC (stereo not given),11%
12,CCOC(=O)c1[nH]c2ccccc2c1NC(=O)c1ccco1,0%
13,CCOC(=O)C1CCN(Cc2ccc(C(=O)OC)cc2)CC1,1%
14,C=C1[C@@H](C)C2[C@H](Cc3ccccc3)NC(=O)[C@]23OC(=O)CC[C@H](O)CCC[C@H](C)C/C=C/[C@H]3[C@@H]1O (stereo not given in full),0%
15,N#CCC(=O)N1CCn2c1nc1ccccc12,0%
16,O=C(NCC1CCCO1)C1CCN(S(=O)(=O)c2cccc3cccnc23)CC1 (stereo not given),0%
17,O=C(CCn1nc(-c2ccc(Cl)cc2)ccc1=O)N1CCN(c2ccccn2)CC1,7%
18,Oc1ccc2ccccc2c1CN1CCN(c2ccccc2F)CC1,1%
19,C=CCNC(=O)CSc1nc2sc(C)c(C)c2c(=O)[nH]1,0%
20,CCc1ccc(N(CC(=O)NC2CCCC2)S(=O)(=O)c2c(C)noc2C)cc1,1%
21,CCCCSCCCNC(=O)CS(=O)Cc1nc(-c2cccc(C)c2)oc1C (stereo not given),6%
22,COC(=O)c1ccc(COc2ncnc3c(Cl)cc(Cl)cc23)o1,0%
23,C=CCn1c(SCn2nnc3ccccc3c2=O)nnc1-c1ccc(Br)cc1,2%

row,SMILES,inhibition
1,Cc1ccc(-c2noc(CCC(=O)NCCc3ccccc3Cl)n2)cc1,1%
2,COc1ccc(CCn2c(-c3ccco3)nc3ccccc3c2=O)cc1OC,0%
3,Cn1c(=O)c2ncn(CC(=O)NCCOc3ccc(C(C)(C)C)cc3)c2n(C)c1=O,0%
4,O=C(CCCCCn1c(=S)[nH]c2cc3c(cc2c1=O)OCO3)N1CCN(Cc2ccccc2)CC1,1%
5,COc1ccccc1NC(=O)CSc1nnc(Cc2cccn2C)n1-c1ccc(F)cc1,0%
6,COc1ccc(CC(NC(C)=O)C(=O)NC2CCN(C(=O)Nc3ccc(C#N)cc3)CC2)cc1OC (stereo not given),10%
7,Cc1cc(NC(=O)CN2CCC(O)(c3cccc(F)c3)CC2)no1,0%
8,COCCn1c(C23CC4CC(CC(C4)C2)C3)n[nH]c1=S,0%
9,CNC(=O)Nc1cccc(C(F)(F)F)c1,0%
10,O=c1c2ccccc2c(C=Nc2ccc(Cl)cn2)c(O)n1-c1cc(Cl)ccc1N1CCOCC1,4%
11,COc1ccc(CCNC(=O)C2CCCN(c3nn4c(=O)cc(C)nc4s3)C2)cc1OC (stereo not given),0%
12,C=CCn1c(COc2ccccc2F)nnc1SCC(=O)N1CC(=O)Nc2ccccc21,1%
13,CC(Sc1nnnn1C)C(=O)Nc1ccc(Oc2ccccc2)cc1 (stereo not given),0%
14,CC1(C)CNC(=O)c2sc(N3CCOCC3)nc2C1,0%
15,Cc1cc(C(F)F)n2ncc(C(=O)NC3CCCCCC3)c2n1,0%
16,c1ccc2oc(SCc3cn4ccccc4n3)nc2c1,0%
17,Cc1cc(C)cc(-n2nnc(C(=O)NCc3ccco3)c2N)c1,0%
18,O=c1c2ccccc2nc(SCc2nc(-c3ccccc3)no2)n1-c1ccc(F)cc1,0%
19,CCCCNC(=O)C(C#N)c1nc2ccccc2nc1N1CCCC1 (stereo not given),0%
20,CCOC(=O)CSc1cn2c(n1)CCC2,3%
21,CC1CN(c2ccc(Oc3ccccc3)cc2)c2nc3c(c(=O)n(CC(N)=O)c(=O)n3C)n2C1 (stereo not given),3%
22,Cc1ccc(CCNC(=O)C2CCCN(S(=O)(=O)c3cnc[nH]3)C2)cc1 (stereo not given),2%
